Measured values reported in PubChem BioAssay AID463218 (Sanford-Burnham Center for Chemical Genomics, 2010).
Out of some 4,400 compounds screened, about 3,700 (84%) were called active.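 Rule for the calls: active = inhibition above about 39% in either of two replicate wells at 20 µM (limit read from the data); inactive = the rest.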 So high a share suggests a set chosen from earlier hits. The list is a sample of the results.

Test: tim23-1 mutant yeast growth inhibitors, confirmation, luminescence, single concentration (AID 463218);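 note: temperature-sensitive tim23-1 mutant grown at 25 °C; 0% = DMSO wells with yeast and 100% = medium wells without yeast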
Details: S. cerevisiae tim23-1 growth, BacTiter-Glo luminescence, 24 h; at 20 µM; stronger effect = higher value

SMILES | inhibition
COc1cccc(N2C(=O)NC(=O)/C(=C\c3ccc([N+](=O)[O-])s3)C2=O)c1 | 78.3% (active)
Cc1cc2ccccn2c1C(C[N+](=O)[O-])c1c(F)cccc1Cl (stereo not drawn) | 58.5% (active)
Cc1ccc(-c2nc3ccccc3c(=O)n2-c2ccc(Br)cn2)cc1 | 53.6% (active)
